Several values for one entry are separate records, joined by “and”; a condition that tells them apart may be missing. Equal entries are not always repeated. A number with no mark means an inactive call. Entries that show only a call come without a potency. Activity calls are given as the source filed them. Unless noted, calls come from the whole dose curve; as a rule, active = well fitted curve in the direction sought with a large enough effect in the repeat runs; inconclusive = weak or mixed curves; inactive = no such curve, though single readings can be large; an effect the other way counts as inactive or inconclusive.
How the values were obtained:
[1] = qHTS assay to identify small molecule antagonists of the estrogen receptor alpha (ER-alpha) signaling pathway - cell viability counter screen (AID 743074; calls by dose curve;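 note: HEK293 cells carrying ER-alpha-UAS-bla reporter stimulated with 17beta-estradiol; nearly all actives have a fitted effect of over 45% in size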)
[2] = qHTS assay to identify small molecule antagonists of the estrogen receptor alpha (ER-alpha) signaling pathway using the BG1 cell line - cell viability counter screen (AID 743081);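 note: compound given together with 17beta-estradiol as the ER stimulus; nearly all actives have a fitted effect of over 45% in size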; note: potency is the fitted concentration of half-maximal effect
Aromatase (Homo sapiens) = Aromatase (Homo sapiens) (UniProt P11511); experiment: qHTS assay to identify aromatase inhibitors (AID 743083); note: nearly all actives have a fitted effect of over 55% in size; note: potency is the fitted concentration of half-maximal effect
Chain of Aromatase (Homo sapiens) (P11511 whole entry, looked up): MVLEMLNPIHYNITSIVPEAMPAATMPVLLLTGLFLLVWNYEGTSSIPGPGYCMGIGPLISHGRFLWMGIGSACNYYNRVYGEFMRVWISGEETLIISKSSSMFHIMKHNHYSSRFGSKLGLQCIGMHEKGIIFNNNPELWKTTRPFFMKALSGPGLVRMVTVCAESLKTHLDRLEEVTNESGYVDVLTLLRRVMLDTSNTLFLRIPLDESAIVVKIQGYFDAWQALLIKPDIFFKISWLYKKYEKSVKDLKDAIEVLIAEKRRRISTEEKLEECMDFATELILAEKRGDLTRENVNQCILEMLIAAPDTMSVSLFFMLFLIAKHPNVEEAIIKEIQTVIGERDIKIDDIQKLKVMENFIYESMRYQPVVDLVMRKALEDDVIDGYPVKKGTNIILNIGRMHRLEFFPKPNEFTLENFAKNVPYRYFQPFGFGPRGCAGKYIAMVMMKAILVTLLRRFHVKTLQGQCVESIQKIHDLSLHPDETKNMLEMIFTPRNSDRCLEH

[3] = qHTS assay to identify aromatase inhibitors - cell viability counter screen (AID 743084);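 note: cells stimulated with testosterone during compound exposure; nearly all actives have a fitted effect of over 55% in size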; note: potency is the fitted concentration of half-maximal effect
[4] = target: Aryl hydrocarbon receptor (Homo sapiens) (UniProt P35869); experiment: qHTS assay to identify small molecule that activate the aryl hydrocarbon receptor (AhR) signaling pathway (AID 743085); note: nearly all actives have a fitted effect of over 15% in size; note: potency is the fitted concentration of half-maximal effect;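 for activation: HG2L7.5c1 human HepG2 liver cells with stably integrated DRE-driven firefly reporter; series mostly up to about 70 µM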
Chain of Aryl hydrocarbon receptor (Homo sapiens) (P35869 whole entry, looked up): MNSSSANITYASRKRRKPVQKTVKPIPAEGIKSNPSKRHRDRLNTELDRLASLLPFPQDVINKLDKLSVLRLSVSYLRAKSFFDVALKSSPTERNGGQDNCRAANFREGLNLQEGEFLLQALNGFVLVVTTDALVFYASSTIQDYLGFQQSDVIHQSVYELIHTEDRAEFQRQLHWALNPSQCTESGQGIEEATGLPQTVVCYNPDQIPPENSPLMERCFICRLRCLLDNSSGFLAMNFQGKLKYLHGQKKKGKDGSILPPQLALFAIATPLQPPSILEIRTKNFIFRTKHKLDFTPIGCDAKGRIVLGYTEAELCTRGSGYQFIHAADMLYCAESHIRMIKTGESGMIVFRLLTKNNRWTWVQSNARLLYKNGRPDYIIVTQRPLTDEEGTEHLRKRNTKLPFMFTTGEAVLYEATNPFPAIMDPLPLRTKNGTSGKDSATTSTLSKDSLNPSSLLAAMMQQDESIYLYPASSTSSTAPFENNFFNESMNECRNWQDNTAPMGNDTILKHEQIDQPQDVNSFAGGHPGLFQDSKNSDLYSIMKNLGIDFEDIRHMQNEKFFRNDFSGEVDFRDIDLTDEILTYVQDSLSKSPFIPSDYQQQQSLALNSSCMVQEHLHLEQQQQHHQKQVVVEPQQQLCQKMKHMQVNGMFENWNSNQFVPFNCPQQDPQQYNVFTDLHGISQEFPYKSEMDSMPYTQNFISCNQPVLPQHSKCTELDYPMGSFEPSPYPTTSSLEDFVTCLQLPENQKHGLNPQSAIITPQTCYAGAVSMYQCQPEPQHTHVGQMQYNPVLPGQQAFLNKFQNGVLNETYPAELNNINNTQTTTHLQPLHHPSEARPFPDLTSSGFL
Method in brief: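 Measured in HG2L7.5c1 cells: CellTiter-Fluor signal (30 min incubation, 37C) for viability, then luciferase luminescence (30 min, room temperature). Compound contact time was 24 h at 37C, following a 5 h pre-incubation.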

[5] = qHTS assay to identify small molecule that activate the aryl hydrocarbon receptor (AhR) signaling pathway - cell viability counter screen (AID 743086); note: nearly all actives have a fitted effect of over 45% in size; note: potency is the fitted concentration of half-maximal effect
Method in brief: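 HepG2-AhR-luc (HG2L7.5c1) cells, 4000/well, were preincubated 5 h at 37C, exposed to compound in qHTS format for 24 hr at 37C, then given CellTiter-Fluor for 30 min; viability was read as fluorescence in the reporter wells.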

[6] = target: Peroxisome proliferator-activated receptor gamma (Homo sapiens) (UniProt P37231); experiment: qHTS assay to identify small molecule agonists of the peroxisome proliferator-activated receptor gamma (PPARg) signaling pathway (AID 743094; active = well fitted activation curve with a large enough effect in the signal ratio in the repeat runs, not every such curve was filed as active; inconclusive = weak or mixed curves, or effect the other way; inactive = no such curve, though single readings can be large or run the other way; the % refers to the signal ratio)
Chain of Peroxisome proliferator-activated receptor gamma (Homo sapiens) (P37231 whole entry, looked up): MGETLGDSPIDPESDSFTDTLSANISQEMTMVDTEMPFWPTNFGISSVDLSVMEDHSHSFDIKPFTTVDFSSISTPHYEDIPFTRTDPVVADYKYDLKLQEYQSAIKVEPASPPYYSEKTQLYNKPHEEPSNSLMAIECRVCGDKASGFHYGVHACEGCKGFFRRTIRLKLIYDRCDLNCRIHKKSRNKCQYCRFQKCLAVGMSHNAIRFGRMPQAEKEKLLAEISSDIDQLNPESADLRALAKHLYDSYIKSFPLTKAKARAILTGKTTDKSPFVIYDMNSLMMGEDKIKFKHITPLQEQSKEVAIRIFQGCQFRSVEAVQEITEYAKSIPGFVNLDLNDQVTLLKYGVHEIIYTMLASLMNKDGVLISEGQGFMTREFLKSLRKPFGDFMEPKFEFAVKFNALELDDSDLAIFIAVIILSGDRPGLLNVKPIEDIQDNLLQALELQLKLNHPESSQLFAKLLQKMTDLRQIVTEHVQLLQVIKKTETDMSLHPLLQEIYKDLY
Method in brief: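 Fluorescence-based beta-lactamase readout in HEK293H PPARg UAS-bla cells after 17 h compound exposure (37C) and 1 h B/G FRET substrate incubation at room temperature.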

[7] = target: Peroxisome proliferator-activated receptor gamma (Homo sapiens) (UniProt P37231); experiment: qHTS assay to identify small molecule antagonists of the peroxisome proliferator-activated receptor gamma (PPARg) signaling pathway (AID 743191; calls by dose curve; note: nearly all actives have a fitted effect of over 30% in size; note: potency is the fitted concentration of half-maximal effect)
Method in brief: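 GeneBLAzer PPARg UAS-bla HEK293H cells carrying a UAS-driven beta-lactamase reporter were plated at 3000 cells/well, preincubated 5 h at 37C, then given compound for 17 h at 37C; LiveBLAzer B/G FRET substrate was read after 1 h at room temperature.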

[8] = qHTS assay for small molecule agonists of the antioxidant response element (ARE) signaling pathway - cell viability counter screen (AID 743203; calls by dose curve; note: nearly all actives have a fitted effect of over 55% in size; note: potency is the fitted concentration of half-maximal effect)
Method in brief: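 Parallel cytotoxicity read-out for the ARE-bla screen: HepG2 reporter cells, 16 hrs with compounds, then CellTiter-Glo luminescence.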

[9] = qHTS assay for small molecule activators of the heat shock response signaling pathway - cell viability counter screen (AID 743209); note: nearly all actives have a fitted effect of over 50% in size
Method in brief: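 To flag cytotoxic compounds, HSE-bla HeLa cells plated at 1500 cells/well were dosed for 5 h at 37 C, followed by the reporter FRET read and then CellTiter-Glo, with luminescence recorded 30 min after reagent addition.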

[10] = qHTS assay for small molecule activators of the heat shock response signaling pathway (AID 743210; active = well fitted activation curve with a large enough effect in the signal ratio in the repeat runs, with a control signal flat, not every such curve was filed as active; inconclusive = weak or mixed curves; the % refers to the signal ratio; note: series mostly up to about 63 µM)
Method in brief: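 Heat shock element–beta-lactamase HeLa reporter cells; qHTS with compounds for 5 h at 37 C; detection by FRET substrate fluorescence after 2.5 h at RT.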

[11] = target: Peroxisome proliferator-activated receptor delta (Homo sapiens) (UniProt Q03181); experiment: qHTS assay to identify small molecule agonists of the peroxisome proliferator-activated receptor delta (PPARd) signaling pathway (AID 743212; calls by dose curve)
Chain of Peroxisome proliferator-activated receptor delta (Homo sapiens) (Q03181 whole entry, looked up): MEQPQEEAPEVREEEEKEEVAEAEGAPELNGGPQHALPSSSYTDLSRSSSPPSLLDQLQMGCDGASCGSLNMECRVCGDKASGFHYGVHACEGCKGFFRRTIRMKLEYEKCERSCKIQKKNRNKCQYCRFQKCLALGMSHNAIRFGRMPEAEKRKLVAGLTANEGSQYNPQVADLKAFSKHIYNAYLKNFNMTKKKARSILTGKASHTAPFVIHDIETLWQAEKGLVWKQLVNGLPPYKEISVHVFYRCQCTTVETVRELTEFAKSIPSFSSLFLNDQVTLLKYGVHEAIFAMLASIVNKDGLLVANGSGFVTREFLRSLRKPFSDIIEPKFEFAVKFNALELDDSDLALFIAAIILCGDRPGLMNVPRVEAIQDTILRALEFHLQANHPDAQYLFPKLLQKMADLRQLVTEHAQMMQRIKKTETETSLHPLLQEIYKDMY
Method in brief: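 Beta-lactamase reporter read by fluorescence (LiveBLAzer B/G FRET, 2 h, room temperature). Test agents, in DMSO, incubated at 37 C with PPARd-bla HEK293H cells.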

[12] = qHTS assay to identify small molecule antagonists of the peroxisome proliferator-activated receptor gamma (PPARg) signaling pathway - cell viability counter screen (AID 743194); note: nearly all actives have a fitted effect of over 55% in size; note: potency is the fitted concentration of half-maximal effect
Method in brief: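 PPARg-UAS-bla HEK293H cells were plated, rested 5 h at 37 C, then treated with compounds plus rosiglitazone (50 nM final) for 17 h at 37 C; viability was then read by CellTiter-Glo luminescence after 30 min at room temperature.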

[13] = qHTS assay to identify small molecule agonists of the peroxisome proliferator-activated receptor delta (PPARd) signaling pathway - cell viability counter screen (AID 743211); note: nearly all actives have a fitted effect of over 55% in size
Method in brief: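 Following 5 h plating at 37 C and 5% CO2, PPARd UAS-bla HEK293H cells took up test compounds for 17 h. Viability was quantified by luminescence 30 min after CellTiter-Glo addition at room temperature.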

[14] = target: Estrogen receptor (Homo sapiens) (UniProt P03372); experiment: qHTS assay to identify small molecule antagonists of the estrogen receptor alpha (ER-alpha) signaling pathway (AID 743069; active = well fitted curve in the direction sought with a large enough effect in the signal ratio in the repeat runs, not every such curve was filed as active; inconclusive = weak or mixed curves, or effect the other way; inactive = no such curve, though single readings can be large or run the other way; the % refers to the signal ratio; note: potency is the fitted concentration of half-maximal effect)
Chain of Estrogen receptor (Homo sapiens) (P03372 whole entry, looked up): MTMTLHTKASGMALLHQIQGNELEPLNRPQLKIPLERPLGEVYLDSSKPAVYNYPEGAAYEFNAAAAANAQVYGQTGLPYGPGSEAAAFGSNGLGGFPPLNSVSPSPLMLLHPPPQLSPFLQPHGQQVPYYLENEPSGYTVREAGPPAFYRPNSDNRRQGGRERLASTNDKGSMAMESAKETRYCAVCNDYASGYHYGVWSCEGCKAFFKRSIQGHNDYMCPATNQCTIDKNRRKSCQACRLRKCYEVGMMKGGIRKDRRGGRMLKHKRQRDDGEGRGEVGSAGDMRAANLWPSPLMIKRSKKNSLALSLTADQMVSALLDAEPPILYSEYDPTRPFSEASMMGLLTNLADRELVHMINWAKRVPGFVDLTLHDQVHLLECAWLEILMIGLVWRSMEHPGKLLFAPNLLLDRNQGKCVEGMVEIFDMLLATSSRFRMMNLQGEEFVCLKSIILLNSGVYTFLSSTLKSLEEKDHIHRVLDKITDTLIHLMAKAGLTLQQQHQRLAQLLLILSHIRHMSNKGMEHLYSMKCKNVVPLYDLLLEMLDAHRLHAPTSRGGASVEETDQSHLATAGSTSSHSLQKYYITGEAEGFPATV
Method in brief: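 A 17beta-estradiol challenge was applied right after compound transfer to ER-alpha-UAS-bla HEK293 cells previously kept in charcoal-stripped serum. Plates stood 18 hr at 37C and 5% CO2; fluorescence was read following 2 hr FRET substrate loading at room temperature.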

[15] = target: Estrogen receptor (Homo sapiens) (UniProt P03372); experiment: qHTS assay to identify small molecule agonists of the estrogen receptor alpha (ER-alpha) signaling pathway (AID 743075; calls by dose curve;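 note: HEK293 GripTite cells with ER-alpha and UAS-driven beta-lactamase reporter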)
[16] = target: Estrogen receptor (Homo sapiens) (UniProt P03372); experiment: qHTS assay to identify small molecule agonists of the estrogen receptor alpha (ER-alpha) signaling pathway using the BG1 cell line (AID 743079); note: nearly all actives have a fitted effect of over 20% in size
[17] = qHTS assay to identify small molecule antagonists of the estrogen receptor alpha (ER-alpha) signaling pathway using the BG1 cell line (AID 743080; calls by dose curve;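 note: BG1 cells stimulated with 17beta-estradiol alongside compound; nearly all actives have a fitted effect of over 25% in size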; note: potency is the fitted concentration of half-maximal effect)
Method in brief: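 Quantitative HTS on the Tox21 10K library: BG1 cells with endogenous ER-alpha and ERE-luciferase reporter, 17beta-estradiol stimulation, 21.5 h compound exposure, luminescence endpoint with parallel fluorescence cytotoxicity counter-read.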

[18] = qHTS assay for small molecule agonists of the antioxidant response element (ARE) signaling pathway (AID 743202; active = well fitted activation curve with a large enough effect in the signal ratio in the repeat runs, not every such curve was filed as active; inconclusive = weak or mixed curves, or effect the other way; inactive = no such curve, though single readings can be large or run the other way; the % refers to the signal ratio; note: potency is the fitted concentration of half-maximal effect)
Method in brief: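 Following a 16 h, 37 C exposure of reporter HepG2 cells (ARE-driven beta-lactamase, 2,000 cells/well) to compounds, FRET substrate was applied for 2 h at room temperature and fluorescence intensity recorded.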

| Compound | outcome [1] | Potency [2] | Potency (Aromatase (Homo sapiens)) | Potency [3] | Potency [4] | Potency [5] | Potency [6] | Potency [7] | Potency [8] | outcome [9] | outcome [10] | Potency [11] | Potency [12] | Potency [13] | Potency [14] | Potency [15] | Potency [16] | Potency [17] | Potency [18] |
| --- | --- | --- | --- | --- | --- | --- | --- | --- | --- | --- | --- | --- | --- | --- | --- | --- | --- | --- | --- |
| CCCc1nc(C)c2c(=O)[nH]c(-c3cc(S(=O)(=O)N4CCN(CC)CC4)ccc3OCC)nn12 | inactive | inactive | inactive | inactive | inactive | inactive | inactive | inactive | inactive | inactive | inactive | inactive |  |  |  |  |  |  |  |
| Nc1ccccc1Nc1ccccc1 | inactive | inactive |  |  | 54.6 µM (active) |  |  | 43.8 µM (active) |  | inactive |  |  | inactive | inactive |  |  |  |  |  |
| Oc1ccc(CCNCCCCCCNCCc2ccccc2)cc1O |  |  | inactive | inactive | inactive | inactive |  |  | inactive | inactive |  | inactive | inactive |  | inactive | inactive | inactive | inactive | inactive |
| COC(=O)c1cc(Cl)ccc1[N+](=O)[O-] | inactive | inactive | inactive | inactive | inactive |  |  | inactive | inactive | inactive | inactive | inactive | inactive |  | inactive | inactive | inactive | inactive | inactive |
| C/C=C1\[C@H]2C=C(C)C[C@]1(N)c1ccc(=O)[nH]c1C2 | inactive | inactive | inactive | inactive |  | inactive | inactive | inactive | inactive | inactive | inactive | inactive | inactive |  |  |  |  |  | inactive |
| N#C[C@@H]1CC(F)(F)CN1C(=O)CNC1CC2CCC(C1)N2c1ncccn1 (some centres undefined) | inactive | inactive | inactive | inactive | inactive | inactive | inactive | inactive | inactive | inactive |  | inactive | inactive | inactive | inactive | inactive | inactive |  | inactive |
| CCC(C(=O)O)c1ccc(N2Cc3ccccc3C2=O)cc1 (centres undefined) |  |  |  |  |  |  |  | inactive | inactive | inactive | inactive | inactive | inactive | inactive |  |  |  |  |  |
| O=C(c1ccco1)N1CCNCC1 |  |  |  |  |  |  |  |  | inactive | inactive |  | inactive | inactive | inactive |  |  |  |  | inactive |
| COc1ccc(/C=C/S(=O)(=O)NC(=O)c2ccc(C)cc2Cl)cc1 |  | inactive | inactive | inactive | inactive | inactive | inactive |  | inactive | inactive | inactive | inactive | inactive | inactive |  |  |  |  | inactive |
| CC1(COc2ccc(CC3SC(=O)NC3=O)cc2)CCCCC1 (centres undefined) |  | inactive |  | inactive |  | inactive |  |  |  | inactive | inactive |  | inactive |  |  | inactive |  | inactive |  |
| C(/C=C/C=C/Nc1ccccc1)=Nc1ccccc1 | inactive | inactive | inactive | inactive |  | inactive |  |  | inactive | inactive | inactive |  | inactive | inactive | inactive | inactive | inactive | inactive |  |
| CCN(CC)CC(=O)OCC(=O)[C@@]1(O)CC[C@H]2[C@@H]3CCC4=CC(=O)CC[C@]4(C)[C@H]3[C@@H](O)C[C@@]21C |  |  |  |  |  |  |  |  | inactive | inactive | inactive | inactive | inactive | inactive |  |  |  |  | inactive |
| CC(O)CN (centres undefined) | inactive | inactive | inactive | inactive |  |  |  |  | inactive | inactive |  |  | inactive | inactive | inactive | inactive | inactive | inactive | inactive |
| CO[C@@H]1[C@@H](O[C@@H]2O[C@H](C)[C@@H](O[C@H]3C[C@@](C)(O)[C@@H](O)[C@H](C)O3)[C@H](N(C)C)[C@H]2O)[C@@H](CC=O)C[C@@H](C)[C@@H](O[C@@H]2CC[C@H](N(C)C)[C@@H](C)O2)/C=C/C=C/C[C@@H](C)OC(=O)C[C@H]1OC(C)=O |  |  | inactive | inactive | inactive |  | inactive | inactive | inactive | inactive | inactive |  | inactive | inactive | inactive | inactive | inactive | inactive | inactive |
| CO[C@@H]1COCC[C@@H]1N[C@@H]1CC[C@@](C(=O)N2CCc3ncc(C(F)(F)F)cc3C2)(C(C)C)C1 | inactive | inactive | inactive | inactive | inactive | inactive |  | inactive | inactive | inactive | inactive | inactive | inactive | inactive |  |  |  |  | inactive |
| Nc1ccc(F)cc1F | inactive | inactive | inactive | inactive |  | inactive |  | inactive | inactive | inactive | inactive | inactive | inactive | inactive | inactive | inactive | inactive | inactive | inactive |
| CC(C)C[C@H](NC(=O)[C@H](Cc1ccccc1)NC(=O)c1cnccn1)B(O)O | inactive | 1.06 µM (active) and 668 nM (active) | 21.1 nM (active) and 15 nM (active) | 1.33 µM (active) | inactive | 376 nM (active) and 335 nM (active) |  |  | 0.335 µM (active) | inactive |  |  | 0.0841 µM (active) |  | 0.0674 µM [inconclusive] (active) |  |  | 66.8 nM (active) and 53.1 nM (active) | 0.0237 µM (active) |
| Cc1c(Cl)cccc1Nc1ccccc1C(=O)O | inactive | inactive | inactive | inactive | inactive | inactive | inactive |  | inactive | inactive | inactive |  | inactive |  |  | inactive | inactive | inactive | 26.6 µM (active) |
| Cc1ccc2c(Cl)cc(Cl)c(O)c2n1 |  |  | 13.3 µM (active) | 23.7 µM (active) | inactive | inactive |  | inactive | inactive | inactive | inactive | inactive | inactive | inactive |  |  |  | 9.44 µM (active) | inactive |
| CC(CC(C#N)(c1ccccc1)C(C)C)N(C)C (centres undefined) |  |  |  |  |  |  |  | inactive | inactive | inactive | inactive |  | inactive | inactive |  |  |  |  | inactive |

— PubChem BioAssay (Tox21)
